Source: PubChem BioAssay (National Center for Advancing Translational Sciences (NCATS))
An excerpt weighted towards active compounds, which were near 3.4% of everything screened.
HttQ103 aggreg: mutant huntingtin aggregation inhibition. PC12 HttQ103-GFP aggregates, Acumen cytometry, 40 h. hit rate 1.1% among 220,000. Potency, µM (top dose mostly 46.1 µM), hits mostly inhibitors. AID 1688; note: nearly all actives have a fitted effect of over 60% in size
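PC12/HTTQ103-GFP, ecdysone-inducible; teb 100 nM; cpd qHTS titration; GFP aggregates read on laser cytometer, Ex 488/Em 500-530 nm.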
NPSR antag: antagonists of human neuropeptide S receptor cAMP signaling; Q6W5P4; CHO-NPSR cells, cAMP TR-FRET, antagonist mode; hit rate 1% among 220,000; Potency, µM (doses to about 38.3 µM), actives largely listed as inhibitors; note: nearly all actives have a fitted effect of over 50% in size
Target sequence (Q6W5P4 whole entry, looked up): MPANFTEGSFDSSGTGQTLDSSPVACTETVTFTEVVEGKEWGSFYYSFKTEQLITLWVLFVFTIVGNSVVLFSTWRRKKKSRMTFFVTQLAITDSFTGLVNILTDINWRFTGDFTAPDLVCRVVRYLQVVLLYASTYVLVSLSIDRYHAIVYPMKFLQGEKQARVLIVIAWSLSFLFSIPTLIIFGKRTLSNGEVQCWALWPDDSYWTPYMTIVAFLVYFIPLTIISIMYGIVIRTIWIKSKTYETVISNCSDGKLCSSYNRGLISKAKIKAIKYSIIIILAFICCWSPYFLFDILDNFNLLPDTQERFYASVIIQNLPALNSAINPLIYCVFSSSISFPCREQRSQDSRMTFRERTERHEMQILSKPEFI
HTT ATP protect: cytoprotection in Huntington HTT-Q103 PC12 cell model; PC12 HTT-Q103 induced, cytoprotection, ATP luminescence, 40 h; Potency, µM (highest dose often 56.4 µM), hits mostly activators; hit rate 0.14% among 230,000; note: nearly all actives have a fitted effect of over 45% in size
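ATP quantification (ATPlite) reports survival of PC12 cells in which tebufenozide, 100 nM final, switches on Htt exon 1 with 103 glutamines linked to GFP; compounds are titrated.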
IMPase Li inh: cell-permeable IMPase inhibitors with lithium potentiation | hit rate 0.35% among 210,000 | Potency, µM (series often up to 59.4 µM), actives largely listed as inhibitors | CHO-M1 cells, IP1 TR-FRET (IP-One), carbachol + lithium;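 note: IP1 builds up when IMPase is blocked and the TR-FRET signal falls; nearly all actives have a fitted effect of over 50% in size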
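Concentration–response in CHO-M1 cells, lithium-potentiated; 30 min at 37C. IP1 detected by competitive TR-FRET after 10 min lysis at RT. Hill-fitted AC50.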
IMPase inh: membrane-permeable compound that blocks inositol monophosphatase; P97697; CHO-M1 cells, IP1 accumulation, HTRF TR-FRET ratio; inhibition (IP1 accumulation), % at 46.1 µM; 120,000 tested, under 10 active; active = well fitted curve in the direction sought with a large enough effect in the signal ratio, not every such curve was filed as active; inconclusive = small, poorly fitted or top-dose-only effect, or a change in a side signal; inactive = no such curve, though single readings can be large or run the other way; the % refers to the signal ratio;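 note: cells stimulated with carbachol in lithium chloride buffer; higher means more IMPase inhibition seen as more IP1 and lower FRET ratio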
Target sequence (P97697 whole entry, looked up): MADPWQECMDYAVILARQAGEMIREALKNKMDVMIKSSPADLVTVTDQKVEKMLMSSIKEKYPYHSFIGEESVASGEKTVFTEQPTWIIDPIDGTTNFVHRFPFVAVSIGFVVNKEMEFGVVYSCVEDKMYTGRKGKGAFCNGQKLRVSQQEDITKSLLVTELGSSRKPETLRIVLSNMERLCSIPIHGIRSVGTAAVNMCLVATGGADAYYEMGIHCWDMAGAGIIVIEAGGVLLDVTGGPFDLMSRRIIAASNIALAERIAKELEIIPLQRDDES
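Measured: the HTRF emission ratio (665/620 nm) plus the 620 nm donor channel, each fitted to the Hill equation to give AC50. Cells were CHO-M1 given compounds up to 46 uM and a 30 min carbachol stimulation at 37C.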
PNC inhibitor: inhibitors of perinucleolar compartment assembly; PC3M PTB-GFP, PNC prevalence imaging, 16 h; stronger effect = lower value; activity change (PNC), negative = inhibition, % at 10 µM; hit rate 3.1% among 140,000;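 active = readout at or below -70, meaning at least 70% loss of cells showing the perinucleolar compartment, a nuclear body marking cancer cells; inconclusive = readout between -30 and a set limit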
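Read-out is percentage of cells bearing a perinucleolar compartment, from automated 20x imaging of fixed, Hoechst-stained PC3M PTB-GFP cells. Cells were seeded 4 h, then exposed 16 h to compound (23 nl of library stock) in duplicate plates.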
Each line names hits and unclear results; the compound was inactive in the other large screens; ! = repeats disagree. Unless noted, calls come from the whole dose curve; as a rule, active = well fitted curve in the direction sought with a large enough effect; inconclusive = small, poorly fitted or top-dose-only effect, or another doubt; inactive = no such curve, though single readings can be large; an effect the other way counts as inactive or inconclusive.

CC(=O)c1c(C)[nH]c(C(=O)OCC(=O)Nc2cc(S(=O)(=O)N3CCCC3)ccc2Cl)c1C	PNC inhibitor -108
Cc1ccc(N=Cc2ccc(O)cc2O)cc1F	HttQ103 aggreg 3.2µM
c1ccc(-n2cnc3ccccc32)cc1	HttQ103 aggreg inconclusive (no result: IMPase inh, PNC inhibitor)
O=C(CN1CCCc2ccccc21)NC(=O)NCc1ccco1	none
CCOC(=O)N1CCN(C2CC(=O)N(c3ccccc3)C2=O)CC1 (stereo not drawn)	none
C=CC1=C(C(=O)O)N2C(=O)[C@@H](NC(=O)C(N=O)c3csc(N)n3)[C@H]2SC1 (stereo partly drawn)	none (no result: NPSR antag, IMPase inh, PNC inhibitor)
CC(C)CC(NC(=O)C1CCC(C)CC1)C(=O)NCc1ccco1 (stereo not drawn)	none (no result: IMPase inh, PNC inhibitor)
CCCNc1nc2c(c(=O)n(C)c(=O)n2C)n1Cc1cccc(C)c1	HttQ103 aggreg 14µM, PNC inhibitor inconclusive
C/C(N)=C(/C#N)C(=O)CSc1nc2ccccc2c(=O)n1-c1ccc(C)c(Cl)c1	IMPase Li inh 11µM
C=CCn1c(CNc2ccccc2)nnc1SCC(=O)N/N=C/c1ccccc1O	HttQ103 aggreg 18µM
CCC(C(=O)NNC(=O)c1cnccn1)c1ccccc1 (stereo not drawn)	HttQ103 aggreg 7.9µM (no result: IMPase inh)
Cc1cc(C)nc(SC2=CS(=O)(=O)c3ccccc32)n1	HttQ103 aggreg inconclusive
O=C(Nc1nccs1)c1cc(-c2ccccc2)nc2ccccc12	none (no result: HTT ATP protect, IMPase inh)
O=C(COC(=O)C1CC2C=CC1C2)Nc1ccc2c(c1)OC(F)(F)O2 (stereo not drawn)	PNC inhibitor -100
Cc1c2cc(O)c(=O)cc-2oc2cc(O)c(O)cc12	IMPase inh inconclusive
CCC(C)NC(=O)CCNS(=O)(=O)c1ccc(Br)cc1 (stereo not drawn)	PNC inhibitor -90
O=C(N/N=C/c1ccccc1[N+](=O)[O-])c1ccc(COc2ccccc2-c2ccccc2)cc1	none (no result: IMPase inh)
CCCn1nc([N+](=O)[O-])c(C(C#N)c2nc3ccccc3s2)c(Cl)c1=O (stereo not drawn)	NPSR antag 10µM, HTT ATP protect 13µM (no result: HttQ103 aggreg)
COc1ccc(C(C(=O)NC2CCCC2)N(CCN(C)C)C(=O)c2snc(C(N)=O)c2N)cc1 (stereo not drawn)	PNC inhibitor -114
COCCCn1c(=S)[nH]c2sc3c(c2c1=O)CCCS3	NPSR antag 7.9µM, IMPase Li inh inconclusive (no result: IMPase inh, PNC inhibitor)
O=C(Nc1cccc(-c2nc3ccccc3[nH]2)c1)c1c(F)cccc1F	none (no result: HttQ103 aggreg, NPSR antag, HTT ATP protect, IMPase Li inh, PNC inhibitor)
Cc1cccc(Nc2nc(-c3ccccc3)c3cc(C)ccc3n2)c1	none (no result: HttQ103 aggreg, NPSR antag, HTT ATP protect, IMPase Li inh, PNC inhibitor)
CNC(=O)CSc1nnc(-c2cc(C)cc(C)c2)o1	PNC inhibitor -103
CN(CCO)C1=NS(=O)(=O)c2cc([N+](=O)[O-])ccc21	HttQ103 aggreg 6.3µM (no result: IMPase inh, PNC inhibitor)
O=C(Cc1ccccc1)NC1CCN(Cc2ccccc2)CC1	none (no result: IMPase inh, PNC inhibitor)
CC(=O)N1Cc2ccccc2C(C)CC12CCCC2 (stereo not drawn)	none
Cc1nn2c3ccccc3n(CCN3CCCCC3)c2nc1=O	none
Cc1cc(N2C(=O)C(O)=C(C(=O)c3cccs3)C2c2ccc(F)cc2)no1 (stereo not drawn)	NPSR antag inconclusive (no result: IMPase Li inh, IMPase inh, PNC inhibitor)
COc1ccc(-c2ccc(C(=O)O)c(=O)[nH]2)cc1	IMPase Li inh 3.2µM (no result: IMPase inh, PNC inhibitor)
Cc1cc(C)c(C#N)c(SCC(=O)OC2CCCCC2)n1	PNC inhibitor -83
Cc1ccc(CNc2oc(C)nc2C#N)cc1	PNC inhibitor -84.8 (no result: IMPase Li inh)
COc1cccc(C2C(C(=O)c3cccs3)=C(O)C(=O)N2c2cc(C)on2)c1 (stereo not drawn)	IMPase Li inh 10µM, IMPase inh inconclusive
Cc1nc([N+](=O)[O-])c(Br)n1Cc1ccc(Cl)c(Cl)c1	HttQ103 aggreg 8.9µM, NPSR antag inconclusive (no result: IMPase inh, PNC inhibitor)
Fc1cccc(Cc2noc(CN3CCC(c4ccncc4)CC3)n2)c1	none (no result: IMPase inh, PNC inhibitor)
CC(=C/c1ccccc1)/C=N/n1c(-c2ccncc2)n[nH]c1=S	HttQ103 aggreg 2µM (no result: IMPase inh, PNC inhibitor)
CCN=C(NC#N)SCc1c(F)cccc1Cl	PNC inhibitor -109.0 (no result: HTT ATP protect, IMPase inh)
CNC(=S)N1CCc2cc(OC)c(OC)cc2C1	none (no result: IMPase Li inh, IMPase inh, PNC inhibitor)
Cc1nc([N+](=O)[O-])c(Sc2nc3ccccc3n2C)n1Cc1ccccc1	HttQ103 aggreg 10µM (no result: IMPase inh)
COc1cc(OC)c(-c2c3cc(O)c(=O)cc-3oc3cc(O)c(O)cc23)cc1OC	HttQ103 aggreg 4µM
O=C1ON=C(c2ccc(Cl)cc2)/C1=C/c1ccc(O)cc1	NPSR antag 6.3µM (no result: IMPase inh, PNC inhibitor)
N#C/C(=C\c1ccc(OCc2cccc(C(=O)O)c2)cc1)C(=O)NCc1ccco1	none (no result: IMPase Li inh, IMPase inh, PNC inhibitor)
CN1CCN(c2nc3ccccc3nc2C(C#N)C(=O)OC2CCCCC2)CC1 (stereo not drawn)	HttQ103 aggreg 13µM
CC(OC(=O)c1ccccc1Br)C(=O)Nc1nc(-c2cccc([N+](=O)[O-])c2)cs1 (stereo not drawn)	none
CCC(C)NC(=O)C1CCN(c2nc(C)cc(C)n2)CC1 (stereo not drawn)	none
